About 2,200 (92%) of roughly 2,400 compounds were called active. So high a share suggests a set chosen from earlier hits. Some of the results follow. Values without a mark were called inactive.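 The calls were made as follows: active = mean inhibition over triplicate runs exceeds the cutoff derived for the earlier primary screen (cut at about 25% in these data); inactive = the rest.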
molecular target: Platelet-activating factor acetylhydrolase IB subunit alpha2 (Homo sapiens) (UniProt P68402); assay: inhibition of human PAFAH1B2 catalytic subunit – biochemical, fluorescence polarization, FP-rhodamine probe, triplicate, confirmation (AID 493034); details: recombinant PAFAH1B2, FP-rhodamine probe fluorescence polarization; at 3.39 µM; hits give high values;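 also: 0% = enzyme with DMSO and 100% = wells lacking PAFAH1B2 protein; inhibitors lower polarization by leaving the probe unbound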
Sequence (P68402 whole entry, looked up): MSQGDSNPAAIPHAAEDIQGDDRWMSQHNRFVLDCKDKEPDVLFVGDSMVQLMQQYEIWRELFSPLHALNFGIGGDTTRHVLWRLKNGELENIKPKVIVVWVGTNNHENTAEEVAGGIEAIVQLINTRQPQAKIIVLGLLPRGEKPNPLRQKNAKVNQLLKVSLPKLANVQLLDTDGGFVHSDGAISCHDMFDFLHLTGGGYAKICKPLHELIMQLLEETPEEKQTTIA

SMILES | inhibition
Cc1ccc(SCC(=O)NC(C)c2ccccc2)cc1 (stereo not drawn) | 21%
CC1CCN(S(=O)(=O)c2ccc(NC(=O)Cc3cccs3)cc2)CC1 | 19.6%
Cc1ccc(N2C(=O)CC(Sc3nc4ccccc4o3)C2=O)cc1Cl (stereo not drawn) | 20.1%
CCn1c(SCC(=O)N(C)C)nc2cc(S(=O)(=O)N3CCOCC3)ccc21 | 4.4%
Cc1ccc(S(=O)(=O)N2[C@@H](c3ccc(C(C)(C)C)cc3)C(C(=O)O)=CC[C@H]2c2ccc(Cl)c(Cl)c2)cc1 | 58.5% (active)
Cc1ccc(C(c2nnnn2Cc2ccccc2)N2CCN(Cc3ccccc3)CC2)cc1 (stereo not drawn) | 16.6%
CC(Oc1ccc2c(-c3ccccc3)cc(=O)oc2c1)C(=O)NC(Cc1c[nH]c2ccc(O)cc12)C(=O)O (stereo not drawn) | 55.9% (active)
CCc1ccc(C2CC(c3ccc(Cl)cc3)n3nc(N)nc3N2)cc1 (stereo not drawn) | 30.1% (active)
O=C(CN1CCN(S(=O)(=O)c2ccc(Cl)cc2)CC1)c1ccc(O)c(O)c1 | 33.2% (active)
C=CCn1c(-c2cccn(Cc3ccc(Cl)cc3)c2=O)n[nH]c1=S | 22.8%
COc1ccc(CCN(C)Cc2c(O)ccc3cc(Br)ccc23)cc1OC | 14.9%
O=c1[nH]c2c(s1)C(c1ccco1)C1C3CCC(C3)C1S2 (stereo not drawn) | 51.9% (active)
COc1cc(/C=N/N(C)S(=O)(=O)c2ccc(C)cc2)cc([N+](=O)[O-])c1O | 30.5% (active)
CN(C)C(=O)NC1CCCCCCCCCCC1 | 22.7%
Cc1ccc([C@@H]2CC=C(C(=O)O)[C@H](c3ccc(C(C)(C)C)cc3)N2S(=O)(=O)c2ccc(C)cc2)cc1 | 95.5% (active)
O=S(=O)(Oc1ccccc1N1CCCCC1)c1ccccc1 | 14.5%
COc1cc(/C=C2\SC(=S)N(CC(=O)O)C2=O)ccc1OS(=O)(=O)c1ccc(C)cc1 | 38.1% (active)
Cc1ccc(S(=O)(=O)N/N=C/c2cccn2-c2ccc(Cl)cc2)cc1 | 45% (active)
CN(CC(=O)Nc1ccc(C#N)cc1)Cc1ccc(Cl)cc1 | 19.9%
CCC1=NN2C(=N)/C(=C\c3cccn3-c3ccc(Cl)cc3)C(=O)N=C2S1 | 36.4% (active)

SMILES | inhibition
CCc1ccc(-c2cc(C(=O)Nn3cnnc3)c3ccccc3n2)cc1 | 30.2% (active)
Cc1nc2ccccn2c1-c1ccnn1S(=O)(=O)c1ccc(F)cc1 | 22.7%
O=C(NNC(=S)NC(=O)C12CC3CC(CC(C3)C1)C2)c1ccncc1 | 38.2% (active)
CC1(C)C(=O)N(c2ccccc2)C1c1ccccc1O (stereo not drawn) | 36.5% (active)
NC(=S)N=Nc1c(O)n(CCCl)c2ccc(Br)cc12 | 30.4% (active)
CCOc1cc(/C=C(/C#N)c2ccc(F)cc2)ccc1OCc1ccc(C(=O)O)o1 | 4.35%
C=CCO/N=C(\C)c1c(O)c(C)c(-c2ccccc2)n(-c2ccccc2)c1=O | 25.2% (active)
Cc1nc(-c2cccc(S(=O)(=O)N3CCC(C)CC3)c2)cs1 | 23.7%
O=C(O)c1[nH]c2ccccc2c1C(c1cccc(O)c1)c1c(C(=O)O)[nH]c2ccccc12 | 80.5% (active)
O=C(O)c1cc(NS(=O)(=O)c2ccc3ccccc3c2)ccc1O | 35.9% (active)
C=CCSc1n[nH]c2nc3c(c(=O)n12)C1(CCCC1)Cc1ccccc1-3 | 46.3% (active)
COc1ccc2[nH]c(C(=O)NCCN3CCOCC3)cc2c1 | 6.21%
Cc1ccc(S(=O)(=O)n2nc(-c3cccnc3)nc2N)cc1 | 23.2%
CC(C)C1Nc2c(O)cc(Cl)c([N+](=O)[O-])c2C2C=CCC21 (stereo not drawn) | 39.4% (active)
O=C(O)CC1c2ccccc2CCN1S(=O)(=O)c1ccc(F)cc1 (stereo not drawn) | 19.8%
Clc1ccc(SCCn2ccnc2)cc1 | 37.8% (active)
CCOc1cc(Br)cc(C(c2c(C(=O)O)[nH]c3ccccc23)c2c(C(=O)O)[nH]c3ccccc23)c1O | 62.7% (active)
O=C(CNC(=O)c1cccc(Br)c1)N/N=C/c1cc(Br)cc(Br)c1O | 33.1% (active)
Nc1ccc(CSc2ccccc2)cc1 | 30.1% (active)
CC(CC(=O)NCCc1ccc(Cl)cc1)S(=O)(=O)c1ccc2c(c1)NC(=O)CO2 (stereo not drawn) | 22.4%

SMILES | inhibition
O=C1NCCOC(=O)[C@H](Cc2ccc(F)cc2)C/C=C\C[C@H]1CC(=O)N(CCO)Cc1ccccc1 | 14.8%
CC(C)c1ccc(-c2nc(N3CCOCC3)[nH]c(=O)c2C#N)cc1 | 23.2%
CC(Sc1ccc(Br)cc1)C(N)=O (stereo not drawn) | 27.6% (active)
CC(NCc1ccc(OCc2ccc(Cl)cc2)cc1)C(O)c1ccccc1 (stereo not drawn) | 68.7% (active)
CN(Cc1ccccc1)C(=O)CN1CCN(S(=O)(=O)c2ccc(Cl)c(Cl)c2)CC1 | 22.8%
O=C(NCc1n[nH]c(=S)n1-c1ccc(Br)cc1)c1ccc(S(=O)(=O)N2CCCCC2)cc1 | 23.9%
O=C(/C=C/c1ccc(O)c(O)c1)OCCc1ccccc1 | 19.7%
N#C/C(=C/c1cn[nH]c1-c1ccc(Br)cc1)C(=O)O | 20.3%
CC(NC(=O)c1ccc([N+](=O)[O-])o1)C12CC3CC(CC(C3)C1)C2 (stereo not drawn) | 18%
O=C(CCNS(=O)(=O)c1ccccc1)NCCCSc1ccccc1 | 22.4%
Cc1c(NC(=O)CCSc2ccc(Cl)cc2)c(=O)n(-c2ccccc2)n1C | 24%
O=C1C(c2ccccc2)NC(=S)N1C1CCCCC1 (stereo not drawn) | 20.2%
Cc1ccc(S(=O)(=O)N2[C@@H](c3ccc(Br)cc3)C(C(=O)O)=CC[C@H]2c2ccc3c(c2)OCO3)cc1 | 59.1% (active)
O=C(Oc1ccc(OC(=O)c2ccco2)c(S(=O)(=O)c2ccc(Br)cc2)c1)c1ccco1 | 34% (active)
O=C(CSc1n[nH]c(-c2ccc(S(=O)(=O)N3CCCCC3)cc2)n1)Nc1nccs1 | 44.6% (active)
O=C1C(=O)N2C(=C1C(=O)N1CCCCCC1)c1ccccc1CC21CCCC1 | 32.8% (active)
O=C1NC[C@@H](c2ccccc2)OC(=O)[C@H](Cc2ccc(F)cc2)CC/C=C/C[C@H]1CC(=O)N(CCO)Cc1ccccc1 | 52.6% (active)
O=C(O)CCN1C(=O)C2C3CC(C2C1=O)C1C(c2ccccc2)c2sc(=O)[nH]c2SC31 (stereo not drawn) | 79.6% (active)
